# Results published in PubChem BioAssay AID1851 (National Center for Advancing Translational Sciences (NCATS), 2009).
# Several values for one entry are separate records, joined by “and”; a condition that tells them apart may be missing. Equal entries are not always repeated. The whole screen tested about 16,000 compounds, of which about 5,800 (36%) were called active. About 23% were inconclusive and are not listed. Calls come from the whole dose curve; as a rule, active = well fitted curve in the direction sought with a large enough effect; inconclusive = small, poorly fitted or top-dose-only effect, or effect the other way; inactive = no such curve, though single readings can be large or run the other way. Some of the results follow.
# Biological target: Cytochrome P450 2C19 (Homo sapiens) (UniProt P33261)
# Sequence (P33261 whole entry, looked up): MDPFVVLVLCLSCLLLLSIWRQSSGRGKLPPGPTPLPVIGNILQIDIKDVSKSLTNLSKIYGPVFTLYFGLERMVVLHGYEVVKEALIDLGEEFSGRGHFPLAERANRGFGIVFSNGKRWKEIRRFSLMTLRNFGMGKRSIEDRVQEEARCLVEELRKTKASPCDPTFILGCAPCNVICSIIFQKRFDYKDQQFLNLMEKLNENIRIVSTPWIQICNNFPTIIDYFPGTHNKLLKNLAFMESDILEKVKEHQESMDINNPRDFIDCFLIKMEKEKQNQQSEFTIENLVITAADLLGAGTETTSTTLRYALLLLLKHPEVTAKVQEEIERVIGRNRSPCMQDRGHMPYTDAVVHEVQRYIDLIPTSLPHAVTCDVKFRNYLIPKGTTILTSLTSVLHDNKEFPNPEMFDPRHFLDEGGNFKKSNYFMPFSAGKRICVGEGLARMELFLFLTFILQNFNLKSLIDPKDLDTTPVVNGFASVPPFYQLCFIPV
# Test: Cytochrome panel assay with activity outcomes
# Details: recombinant CYP, pro-luciferin dealkylation, luminescence, p450-cyp2c19; series mostly up to 57.1 µM; activity, negative = inhibition: at the top concentration
# % is set by controls: 0 for no effect and ±100 for the full control effect.
SMILES,AC50,"activity, negative = inhibition"
Cc1cc2c(c(=O)o1)[C@@H](O)[C@H]1O[C@@H]1C2=O,,-1.32% [at 11.4 µM] (inactive)
COC(=O)C1=C(C)C(c2ccc(OC)cc2)NC(=S)N1 (centres undefined),14.1 µM (active),
CS(=O)(=O)Nc1cccc(-c2nc(N3CCNCC3)c3ccccc3n2)c1,,-31.6% (inactive)
COC(=O)N1CCC2(CC1)CCN(c1cccc(-c3ccccc3)c1)CC2,,-33% (inactive)
COc1ccc(CNC(=O)C2CC(c3cccc([N+](=O)[O-])c3)=NO2)cc1 (centres undefined),10 µM (active),
Cc1ccc(NC(=O)CN2C(=O)N/C(=C/c3ccc(C)o3)C2=O)cc1,,-3.63% (inactive)
CCOc1ccc(CCNC(=O)C2CCN(S(=O)(=O)CC)CC2)cc1OCC,,-24.6% (inactive)
CNc1csc(C)c(C)c1=O,28.2 µM (active),
CC(C)Oc1cccc(C(=O)NC(=S)N2CCN(c3ccc(C(F)(F)F)cc3[N+](=O)[O-])CC2)c1,8.91 µM (active),
O=C(O)c1cc2cc(Cl)ccc2oc1=O,,-20.3% (inactive)
C1CCc2c(nc3nnnn3c2NC2CCCC2)C1,,-8.75% (inactive)
CCN(CC)C(=O)C(=O)N/N=C/c1cccc(Br)c1,22.4 µM (active),
N=C(N)c1ccccc1,,-22% (inactive)
O=C(NCC1COc2ccccc2O1)C1CCN(S(=O)(=O)c2cccc3nsnc23)CC1 (centres undefined),14.1 µM (active),
CCCCc1[nH]c(=O)c(C#N)c2c1CCCC2,,-19.7% (inactive)
O=C(COc1ccc2ccccc2c1)Nc1ccc(Cc2ccncc2)cc1,0.178 µM (active),
COc1ccc(NS(=O)(=O)c2cc(-c3nnnn3C)ccc2OC)cc1,14.1 µM (active),
CCNc1ncc2nc(-c3ccccc3)c(=O)n(Cc3cccs3)c2n1,,-10.5% (inactive)
COC(=O)Cc1cc(=O)n2[nH]c(C)c(-c3ccccc3)c2n1,,-19% (inactive)
O=C(Cn1c(C(F)(F)F)nc2ccccc21)c1ccc(F)cc1,1.58 µM (active),
COC(=O)[C@@]1(Cc2ccc(F)cc2)[C@H]2c3cc(C(=O)N(C)C)n(Cc4ccc(C)c(F)c4F)c3C[C@H]2CN1C(=O)c1ccccc1,15.8 µM (active),
CC(C)n1nnnc1SCC(=O)NCc1ccc2c(c1)OCO2,5.01 µM (active),
COC(=O)[C@]1(C)CCC(c2ccc(C)cc2)=C(CC(=O)O)C1,,11.9% [at 11.4 µM] (inactive)
Cc1nc2cnc(Oc3ccccc3)nc2n(C)c1=O,,-44.4% (inactive)
Cc1ccc(C)c(S(=O)(=O)NCc2ccc(C(=O)N3CCC(Cc4ccccc4)CC3)cc2)c1,4.47 µM (active),

SMILES,AC50,"activity, negative = inhibition"
CC(C)(C)c1ccc(NS(=O)(=O)c2ccc(N)cc2)cc1,0.398 µM (active),
Nc1nc(Sc2ccc([N+](=O)[O-])c3nonc23)c2[nH]cnc2n1,1.58 µM (active),
CCCCOC(=O)c1ccc(O)cc1,6.31 µM (active),
CCc1cc2cc(C)c(C)cc2nc1SCC(=O)NNC(=O)c1ccco1,,1.63% (inactive)
CCSc1nc2sc3c(c2c(=O)[nH]1)CC(C)(CC)OC3 (centres undefined),,-6.25% (inactive)
CNC(C)c1cc(OC)ccc1OC (centres undefined),,-11.9% (inactive)
CSc1cc(C)nc(NC(C)=O)n1,7.94 µM (active),
CC(C)N(C(=O)CSc1nc2ccccc2n1-c1ccccc1)C(C)C,7.94 µM (active),
O=C(O)c1cc2c(cc1S(=O)(=O)O)[C@H]1[C@@H]([C@H]3[C@H]2[C@@]2(Cl)C(Cl)=C(Cl)[C@]3(Cl)C2(Cl)Cl)[C@]2(Cl)C(Cl)=C(Cl)[C@@]1(Cl)C2(Cl)Cl,,-16.5% [at 11.4 µM] (inactive)
Cc1cccc(-c2nnc(SCc3ccccc3)o2)c1,11.2 µM (active),
Cn1c(=O)c(-c2ccc(F)cc2)nc2cncnc21,,-7.45% (inactive)
Cc1ccc(C(=O)NC(=S)Nc2cc(-c3nc4ccccc4s3)ccc2C)cc1,,-17% (inactive)
CCCCNC(=O)NC1C(NC(=O)NCCCC)N(C)C(=O)N1C (centres undefined),,-13.7% (inactive)
C[C@@H](N=C(N)N)C(=O)O,,36.5% [at 11.4 µM] (inactive)
C[C@H](C(=O)c1ccncc1)c1ccccn1,,-37.2% [at 11.4 µM] (inactive)
CCN1CCN(Cc2ccc(NC(=O)Nc3cccs3)cc2)CC1,,-25% (inactive)
COc1ccc(Br)cc1/C=C/C(=O)Nc1c(C)cccc1C,4.47 µM (active),
Nc1nc(Nc2ccccc2)nc2c1ncn2[C@@H]1O[C@@H](CO)[C@H](O)[C@@H]1O,inactive,
C[C@H](N)C(=O)OC(C)(C)Cc1ccc(Cl)cc1,3.98 µM (active),
COc1cc(C2C(C#N)=C(N)N(Nc3ccccc3)C3=C2C(=O)CC(C)(C)C3)ccc1OCc1cccc(F)c1 (centres undefined),7.08 µM (active),
Cc1cc(C(F)(F)F)n2nc(-c3cnn(C)c3C(F)(F)F)cc2n1,2.82 µM (active),
COc1ccc2[nH]cc(CCNc3ncnc4ccc(-c5ccoc5)cc34)c2c1,7.94 µM (active),
COC(=O)N1CCC2(CCCN(c3ccccn3)C2)CC1,3.16 µM (active),
CCNc1ncc2nc(CCc3ccccc3)c(=O)n(Cc3ccc(F)cc3)c2n1,,-33.5% (inactive)
NC(=Nc1ccccc1)NC(=O)c1nc(Cl)c(N)nc1N,,-2.55% (inactive)

SMILES,AC50,"activity, negative = inhibition"
COc1ccccc1/C=C/C(=O)c1c2c(c(C)[nH]c1=O)CCCC2,7.94 µM (active),
O=C(O)[C@H](CCc1ccccc1)N1C(=O)c2ccccc2C1=O,,-17.1% [at 11.4 µM] (inactive)
O=C1CCCC=C1[C@H](CCc1ccccc1)OC(=O)c1ccc(Br)cc1,1.58 µM (active),
CCCCN1CCC(CCC(=O)c2cc(Cl)c(N)cc2OC)CC1,,-9.04% (inactive)
Cc1ccc(C(=O)Oc2cc(C)n(C)c(=O)c2)cc1,,-24.2% (inactive)
CO[C@@H]1COC(=O)CC=C[C@@H](C)[C@@H]2C=C[C@@H](O)[C@@H](COC(=O)C/C=C\[C@H]1C)O2,,-8% [at 11.4 µM] (inactive)
CCc1cccc2c3c([nH]c12)[C@@](CC)(CC(=O)O)OCC3,,-5.37% [at 25.6 µM] (inactive)
COc1ccc2nc(SCC(=O)c3ccco3)[nH]c2c1,14.1 µM (active),
COc1ccccc1CNc1ncnc2ccc(-c3ccccc3C#N)cc12,7.94 µM (active),
Cc1nc(SCC(=O)c2ccc(F)cc2)c([N+](=O)[O-])[nH]1,8.91 µM (active),
CCOc1ccc(NC(=S)N(Cc2ccc(Cl)cc2)Cc2ccco2)cc1,7.94 µM (active),
CC(C)c1ccc(C(=O)CC2(O)C(=O)N(CN3CCOCC3)c3ccccc32)cc1 (centres undefined),2.24 µM (active),
Fc1ccc(Nc2ncncc2-c2ccoc2)cc1,,-37.3% (inactive)
CC(=O)N1CCC2(CC1)CCN(c1cccc(-c3ccccc3)c1)CC2,,-42% (inactive)
Cc1ccc(/C(C#N)=C/c2cccc([N+](=O)[O-])c2)cc1,,8.97% [at 11.4 µM] (inactive)
OC[C@@H]1O[C@@H](n2cnc3cncnc32)[C@@H](O)[C@H]1O,,-17.6% (inactive)
COc1ccc(-c2cc(C(F)(F)F)nc(N3CCOCC3)n2)cc1OC,2.24 µM (active),
COc1ccc(/C=C2\OC(=O)c3c(OC)cccc32)cc1OC,8.91 µM (active),
COc1ccccc1-c1cc(C(=O)Nc2cc(C)n(Cc3ccc(Cl)cc3)n2)no1,2.51 µM (active),
COc1c(/C=N/Nc2ccc([N+](=O)[O-])cc2[N+](=O)[O-])c(C)nn1-c1ccccc1,,-25.7% (inactive)
COCC(=O)N/N=C/c1ccc(Sc2nc3ccccc3s2)o1,14.1 µM (active),
Clc1ccccc1-c1nc(-c2ccccc2)n[nH]1,17.8 µM (active),
O=C(O)c1nn(-c2ccc(Cl)cc2)c2c1C(=O)c1ccccc1C2=O,,4.89% [at 11.4 µM] (inactive)
Cc1cccc(C(=O)c2ccccc2C(=O)O)c1O,,6.75% (inactive)
CN(Cc1ccco1)c1ncnc2ccc(-c3cccc(C#N)c3)cc12,6.31 µM (active),

SMILES,AC50,"activity, negative = inhibition"
COCCn1nc2cc(C(=O)NCC34CC5CC(CC(C5)C3)C4)ccc2c1OC,,-28.7% (inactive)
Cc1cccc(CNc2nc(-c3ccc4c(c3)OCO4)nc3ccccc23)c1,3.16 µM (active),
CCOc1cc(NC(=S)NCC2CCCO2)c(OCC)cc1NC(=O)c1cccc(C)c1 (centres undefined),11.2 µM (active),
O=C(O)Cc1cccnc1,,9.66% [at 11.4 µM] (inactive)
N#Cc1cccc(-c2nc3cnc(Nc4ccccc4)nc3n(C[C@H]3CCCO3)c2=O)c1,,5.15% (inactive)
CCc1cc(C(=O)OC)c(NC(=O)CCCC(=O)O)s1,,-16.5% (inactive)
O=C(c1ccc2c(c1)N(Cc1ccc(F)cc1)C(=O)CS2)N1CCOCC1,7.08 µM (active),
Cc1ccc(-c2n[nH]c(=S)n2/N=C/c2cccn2C)cc1,14.1 µM (active),
CN(C)C(=O)c1ccc(-c2ccc3ncnc(Nc4ccccc4)c3c2)cc1,,32.7% (inactive)
NC(N)=NC(N)=Nc1ccccc1,25.1 µM (active),
Clc1ccc2c(N3CCC(CCC4CCN(c5ncnc6cc(Cl)ccc56)CC4)CC3)ncnc2c1,,-1.06% [at 11.4 µM] (inactive)
O=C(O)C(=O)/C=C(\O)c1ccc(Br)cc1,,29% [at 11.4 µM] (inactive)
O=C(O)c1ccccc1C(=O)Nc1cc2c(cc1Br)-c1ccccc1C2=O,,-19.4% [at 11.4 µM] (inactive)
Oc1ccc(-c2[nH]ncc2-c2ccc(Cl)cc2)c(O)c1,0.251 µM (active),
Cc1ccc(CNCC(O)(c2ccc(F)cc2)c2ccc(F)cc2)cc1,11.2 µM (active),
COc1ccc(-c2nc3cnc(Oc4cccc(Cl)c4)nc3n(C[C@H]3CCCO3)c2=O)cc1,,-39% (inactive)
O=C(c1cccc(F)c1)N1CCC2(CC1)CCN(c1ccncc1)CC2,,-19% (inactive)
C/C(CCN1CCCc2nc(C)c(C)cc21)=N\O[C@@H](C)c1cn([C@H](CO)Cc2ccccc2)nn1,,-18.6% [at 11.4 µM] (inactive) and 31.1% [at 11.4 µM] (inactive)
O=C(CN1C(=O)c2ccccc2S1(=O)=O)Nc1ccccc1,,-22% (inactive)
CN1C(=O)c2ccccc2C(C(=O)O)C1c1cn(C)c2ccccc12 (centres undefined),,-28.2% (inactive)
Nc1nc(-c2cccc([N+](=O)[O-])c2)cc(-c2cc(-c3cccc([N+](=O)[O-])c3)nc(N)n2)n1,,14.8% [at 11.4 µM] (inactive)
O=C(COc1ccccc1)Nc1cc(C(F)(F)F)ccc1N1CCCC1,5.01 µM (active),
CN(C)C(=O)c1ccc(-c2nc(NCc3cccnc3)c3ccccc3n2)cc1,,-11.9% (inactive)
CC(C)(C)N(NC(=O)Nc1ccc(Cl)c(Cl)c1)C(=O)c1ccccc1,1.26 µM (active),
